Experimental data reported in ChEMBL document CHEMBL1157539, “Thousands of chemical starting points for antimalarial lead identification” (Nature, 2010).

How the values were obtained:
Assay type in all cases: functional
[1] = system: Plasmodium falciparum; assay: GSK_TCMDC: Inhibition of Plasmodium falciparum 3D7 in whole red blood cells, using parasite LDH activity as an index of growth. Test compounds present at 2uM
[2] = system: Plasmodium falciparum; assay: GSK_TCMDC: Inhibition of Plasmodium falciparum Dd2 in whole red blood cells, using parasite LDH activity as an index of growth. Test compounds present at 2uM
[3] = system: HepG2; assay: GSK_TCMDC: Percent inhibition of human HepG2 cell line. Test compounds present at 10uM.

Compound | Inhibition [1] [%] | Inhibition [2] [%] | Inhibition [3] [%]
Cc1cccc2nc(-c3ccc(-c4ccc(C(=O)NCCN5CCCC5)cc4)s3)[nH]c12 | 100 | 13 | 20
O=C(Cc1n[nH]c(=O)c2ccccc12)Nc1cccc(C(=O)Nc2cccc(C(F)(F)F)c2)c1 | 97 | 90 | 0
Cc1cc(NCCC(=O)Nc2ccccc2)nc(NCc2ccccc2C)n1.O=C(O)C(F)(F)F | 100 | 57 | 6
CON=Cc1sc(CNCCCN=c2cc(O)c3ccccc3[nH]2)c(C)c1Br.Cl | 96 | 63 | 0
Cc1cc(=NN=Cc2cccc(Cl)c2)c2cc(F)ccc2[nH]1 | 100 | 100 | 1
O=C(Cc1c[nH]cn1)Nc1ccc(-c2ccc(-c3nc4cc(F)ccc4[nH]3)cc2)cc1 | 100 | 91 | 39
COC(=O)c1ccc(C(=O)NCCCCN2CCC(c3ccc4c(c3OC)CCCC4)CC2)cc1-c1ccc(C(F)(F)F)cc1 | 93 | 19 | 24
CCc1nc(N)nc(N)c1-c1ccccc1 | 92 | 1 | 53
COc1cc(NC(=O)c2nn(CCCN3CCC(N4CCCC4)CC3)cc2-c2ccc(Cl)c(Cl)c2)cc(OC)c1OC | 100 | 100 | 76
COc1cc2c(Nc3ccc(NC(=O)c4ccccc4)cc3)ncnc2cc1OCCCN1CCOCC1 | 99 | 93 | 14
COc1ccc2[nH]c(C)cc(=NN=Cc3cccc(F)c3)c2c1 | 100 | 100 | 2
CN1CCN(c2cccc(-c3nnc(-c4ccc(OCC(=O)NCc5ccc(C(F)(F)F)cc5)c([N+](=O)[O-])c4)o3)c2)CC1 | 90 | 44 | 35
Cc1cc(Nc2ccc(C(C)(C)C)cc2)c2[nH]ncc2n1.Cl | 83 | 63 | 31
COC(=O)c1cccc(CNCc2cccc(-c3cccc(-c4nc5ccccc5[nH]4)c3)c2)c1.O=C(O)C(F)(F)F | 95 | 58 | 3
CC(C)c1ccc(-c2noc(SCC(=O)N(C)c3ccc(F)cc3)n2)cc1 | 84 | 77 | 7
CN1CCN(CCCN(Cc2cccc(-c3ccc(CNC4CCCC4)cc3)c2)C(=O)/C=C/c2ccccc2)CC1.O=C(O)C(F)(F)F | 98 | 96 | 62
COc1ccc(Cl)cc1N1CCN(CCCNC(=O)c2ccc(-c3nc4cc(Cl)c(C)cc4[nH]3)c(F)c2)CC1 | 99 | 91 | 0
Fc1ccc(-c2csc3ncnc(Cl)c23)cc1 | 94 | 95 | 3
CC(NC(=O)c1ccc(O)c(-c2ccc(Cl)c(Cl)c2)c1)C(=O)NCCN1CCCCC1 (stereo not drawn) | 97 | 3 | 0
FC(F)(F)c1ccc2[nH]c(-c3ccc(-c4ccc(CN5CCN(c6cnccn6)CC5)cc4)cc3)nc2c1.O=C(O)C(F)(F)F | 99 | 50 | 21
Cl.OCC(CO)(CO)NCc1ccc2c3c(cccc13)-c1ccccc1-2 | 87 | 76 | 73

Compound | Inhibition [1] [%] | Inhibition [2] [%] | Inhibition [3] [%]
O=C(Nc1cccc(Cl)c1)c1cnc(N2CCN(c3ccncc3)CC2)c(Cl)c1.O=C(O)C(F)(F)F | 100 | 97 | 54
CCN(CC)CCN(Cc1ccc(-c2ccc(C(F)(F)F)cc2)nc1)C(=O)Cn1cc(Cc2cnn(C)c2)c(=O)n2nc(-c3ccccc3)cc12.O=C(O)C(O)C(O)C(=O)O | 97 | 95 | 35
CC(CN(C)C)C(=O)Nc1cccc(-c2ccc(-c3nc4cc(F)ccc4[nH]3)s2)c1 (stereo not drawn) | 100 | 99 | 3
CCCc1cc(Cc2cnc(N)nc2N)cc(CCC)c1O.Cl | 96 | 5 | 64
Br.Oc1ccc(CCNCCCCCCNCCc2ccc(Cl)c3ccccc23)cc1O | 99 | 1 | 22
Cc1[nH]c(C)c(-c2ccc(CCc3ccc(C(F)(F)F)cc3)nc2)c(=O)c1Cl | 97 | 97 | 24
O=C(O)C(F)(F)F.Oc1ccc(CN2Cc3ccccc3OC3(CCN(Cc4c[nH]c5cnccc45)CC3)C2)cc1 | 100 | 3 | 17
CCOC(=O)C(C)(C)Oc1ccc(CN(Cc2ccc(CC(C)C)cc2)C(=O)Nc2ccc(F)cc2F)c(OC)c1 | 97 | 96 | 5
CC(C)C[C@H](NC(=O)[C@H](Cc1ccccc1)N(C[C@H](Cc1ccccc1)NC(=O)OC(C)(C)C)C(=O)C(F)(F)F)C(=O)NC1CCN(Cc2ccccc2)CC1 | 92 | 82 | 13
Cc1ccc(NC(=O)Nc2ccccc2F)cc1-c1ccc(C(=O)Nc2ccncc2)cc1 | 99 | 54 | 36
Cc1n[nH]c2cc(Nc3ccnc(Nc4ccc(CN5CCOCC5)cc4)n3)ccc12 | 97 | 5 | 22
Cc1cccc(C)c1CNc1ccnc2ccccc12.Cl | 92 | 10 | 59
CCCCN(CCCC)CCCCNc1c2ccc(Cl)cc2nc2ccc(OC)cc12.Cl | 100 | 96 | 68
COc1ccc(Nc2nccc(N3CCC(NC(=O)c4cccc(C#N)c4)C3)n2)cc1 (stereo not drawn) | 92 | 93 | 6
O=c1cc(NCCCNCc2cccc(OC(F)(F)F)c2)[nH]c2ccccc12 | 97 | 72 | 0
COc1ccc(-c2ccc(NC(=O)c3ccc(C#N)cc3)cc2)cc1CN(C)CCN(C)C.O=C(O)C(F)(F)F | 96 | 58 | 28
Cc1cc(CNCCCCCCNCc2cccc([N+](=O)[O-])c2)ccc1O | 90 | 0 | 13
COc1ccccc1C1CC(c2ccccc2)=NN1C(=O)c1ccccc1 (stereo not drawn) | 100 | 93 | 13
N#Cc1ccc(CN2CCC(Oc3ccc(NC(=O)c4cccs4)cc3Cl)CC2)cc1.O=C(O)C(F)(F)F | 95 | 96 | 26
Cc1cccc2nc(-c3ccc(-c4ccc(CN5CCN(c6cnccn6)CC5)cc4)s3)[nH]c12.O=C(O)C(F)(F)F | 94 | 42 | 11
O=C(O)C(F)(F)F.O=S(=O)(Nc1ccc(-c2ccc(CN3CCCC3)cc2)cc1)c1cccc2cccnc12 | 91 | 10 | 37

Compound | Inhibition [1] [%] | Inhibition [2] [%] | Inhibition [3] [%]
COc1ccc(CNCC(C)(C)c2nc(-c3ccc(Cl)c(O)c3)c(-c3ccncc3)[nH]2)cc1.Cl | 100 | 99 | 76
CCOc1ccc(Br)cc1/C=C/C(=O)Nc1ccc2c(c1)CCCN(C)C2.O=C(O)C(F)(F)F | 90 | 17 | 40
N#CCOc1c(C2CCN(CCCCNC(=O)c3ccc(-c4ccc(C(F)(F)F)cc4)cc3)CC2)ccc2c1CCCC2 | 97 | 48 | 59
CCN(CC)CCN1C(=O)c2oc3ccc(F)cc3c(=O)c2C1c1cccc(Cl)c1 (stereo not drawn) | 99 | 93 | 0
CCCC[C@@H](C(=O)NCc1ccccc1C(F)(F)F)N1C(=O)CCC1C(=O)Nc1ccc([N+](=O)[O-])cc1 (stereo partly drawn) | 94 | 2 | 7
COC(=O)c1noc(C)c1I | 99 | 2 | 5
Cc1cc(N[C@@H](CC(C)C)C(=O)NCCc2ccccc2)nc(NCCc2ccc(F)cc2)n1.O=C(O)C(F)(F)F | 98 | 53 | 12
O=C(Nc1ccc(-c2nc3ccc(NC(=O)c4ccc(Br)cc4)cc3[nH]2)cc1)c1ccc(Br)cc1 | 98 | 4 | 40
CCCCNC(=O)[C@@H]1CCCN1C(=O)c1ccc(O)c(-c2ccc(Cl)c(Cl)c2)c1 | 98 | 92 | 0
Fc1ccc2[nH]c(-c3ccc(-c4ccc(CN5CCC(CCN6CCCCC6)CC5)cc4)s3)nc2c1.O=C(O)C(F)(F)F | 100 | 100 | 96
COc1cc(C(=O)Nc2ccc3nc(N4CCN(C)CC4)cc(C)c3c2)cc(OC)c1OC | 100 | 79 | 18
COc1cc(Cc2cnc(N)nc2N)cc(OCCCc2cc(OCc3ccccc3)no2)c1OC | 86 | 4 | 30
Fc1ccc2[nH]c(-c3ccc(-c4ccc(CNCC5CCCO5)cc4)s3)nc2c1.O=C(O)C(F)(F)F (stereo not drawn) | 100 | 99 | 30
Fc1cccc(COc2ccc(Nc3ncnc4sc(C#CCNC5CCCC5)cc34)cc2Cl)c1 | 100 | 78 | 3
COc1cc2c(=O)c(Cc3ccc(Cl)cc3)c(C)[nH]c2cc1F | 85 | 28 | 13
COc1ccccc1CCN1CCC(CN(C)Cc2ccc(O)c(Cl)c2)CC1 | 100 | 52 | 19
O=C(Nc1ccc(-c2nc3ccccc3[nH]2)cc1)c1cccc(S(=O)(=O)N2CCCC2)c1 | 100 | 64 | 0
CCNc1cc(C(=O)N[C@@H](Cc2ccccc2)[C@H](O)CNCc2cccc(-n3ccnc3)c2)cc(N2CCCC2=O)c1.O=C(O)C(F)(F)F | 99 | 96 | 1
CC(C)c1ccc(O)cc1Nc1ccnc2ccc(C(F)(F)F)cc12 | 97 | 90 | 6
